# D3 antag: blocks the human D3 dopamine receptor; P35462; D3R cells, DiscoveRx beta-arrestin luminescence, antagonist mode; active compounds read low; max response, negative = inhibition, %; hit rate 2.5% among 360,000; AID 652054; in the data active = max response below about -50%; inconclusive = no clear call, values can overlap the other calls
# Target sequence (P35462 whole entry, looked up): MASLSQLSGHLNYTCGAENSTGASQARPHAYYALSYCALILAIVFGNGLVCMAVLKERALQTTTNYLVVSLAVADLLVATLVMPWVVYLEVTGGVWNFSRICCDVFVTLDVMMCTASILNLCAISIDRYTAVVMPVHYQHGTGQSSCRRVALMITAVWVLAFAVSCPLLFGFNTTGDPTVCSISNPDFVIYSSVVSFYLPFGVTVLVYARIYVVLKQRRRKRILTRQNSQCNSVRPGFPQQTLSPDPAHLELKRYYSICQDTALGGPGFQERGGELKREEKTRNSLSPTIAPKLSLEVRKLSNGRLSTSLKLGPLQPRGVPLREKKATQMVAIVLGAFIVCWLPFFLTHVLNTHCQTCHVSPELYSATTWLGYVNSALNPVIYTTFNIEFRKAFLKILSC
#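 Cells plated overnight at 1500 cells/well, then exposed to library compounds with dopamine controls for 90 minutes at 37 degrees C. DiscoveRx reagent added for 30–60 minutes at room temperature; luminescence read, quantitative HTS format.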
# TGFb inhibitor: blocks TGF-b signaling. Potency, µM (titrated, usually from 46.1 µM), actives largely listed as inhibitors. hit rate 1.2% among 410,000. HepG2 CAGA-GFP TGF-b/SMAD3 reporter, GFP fluorescence, 18 h; TGF-beta stimulated, 500 pg/mL final; note: nearly all actives have a fitted effect of over 65% in size
#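 HEPG2 CAGA-GFP reporter cells (1000/well, DMEM with 1% FBS) received compounds, then recombinant TGF-beta at 500 pg/mL final for 18 hours at 37 degrees C. Per-cell GFP summed per well was normalised to unstimulated and stimulated DMSO controls before curve fitting.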
# ATXN2 expr inh: reduces ATXN2 reporter expression in HEK-293 cells. HEK-293 ATXN2-luciferase reporter, luminescence, 24 h. Potency, µM (top dose mostly 57 µM), usual class: inhibitors. hit rate 0.72% among 360,000. AID 1745845; note: nearly all actives have a fitted effect of over 55% in size
#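 qHTS (up to 57 uM final) was run with 24 h compound exposure of reporter cells at 37 °C. Each well was multiplexed: SteadyGlo luminescence measured ATXN2-luciferase expression after a fluorogenic Gly-Phe-AFC viability readout (25 uM final).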
# D3 ag: agonists of human D3 dopamine receptor | P35462 | D3R DiscoveRx beta-arrestin cells, luminescence, 90 min | max activation, % | hit rate 0.58% among 410,000; in the data active = max activation above about 30%
#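 Agonist-mode cell screen: cells plated at 1500/well and incubated overnight at 37 °C, then exposed to library compounds for 90 min at 37 °C. Detection reagent was added for 30–60 min at room temperature, and luminescence was read.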
# HepG2 viability: counter-screen for TGF-b inhibitors: cytotoxicity in HepG2 cells; HepG2 CAGA-GFP viability, ATP luminescence, 18 h; Potency, µM (top dose mostly 46.1 µM), most hits filed as cytotoxic; hit rate 0.76% among 410,000; AID 588856
#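 CellTiter-Glo luminescence gave cytotoxicity after 18 hours at 37 degrees C. The cells were HepG2 CAGA-GFP in 1% FBS DMEM, stimulated with 500 pg/mL TGF-beta after compound addition. %Activity was normalised to no-cell wells (complete cell-killing) and DMSO (no toxicity), and curves were fitted and classified.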
# S2 tox: reduces viability in counter-screen for ATXN expression inhibitors; S2 cells (HEK-293 line with an ATXN2-luciferase reporter) viability, CellTiter-Fluor protease fluorescence, 24 h; Potency, µM (series often up to 56.7 µM), hits mostly cytotoxic; hit rate 0.49% among 400,000; note: nearly all actives have a fitted effect of over 40% in size
# Hits are given with their value; i = inactive; ? = inconclusive; nt = no result shown; [ ] = dose if it differs, or a comment. Shown are actives, neighbours in structure and some others; about 4.7% of the full set was active somewhere. Unless noted, calls come from the whole dose curve; as a rule, active = well fitted curve in the direction sought with a large enough effect; inconclusive = small, poorly fitted or top-dose-only effect, or another doubt; inactive = no such curve, though single readings can be large; an effect the other way counts as inactive or inconclusive.
SMILES,D3 antag,TGFb inhibitor,ATXN2 expr inh,D3 ag,HepG2 viability,S2 tox
O=C(Nc1nc2ccccc2[nH]1)c1ccccc1F,i,i,i,i,2.2µM,i
Nc1c(N(CCC2=CCCCC2)C(=O)Cc2ccc(F)cc2)c(=O)[nH]c(=O)n1Cc1ccccc1,i,?,i,i,i,?
CCN(CC)S(=O)(=O)c1cc(NC(=O)C2CCN(c3ncnc4sc(C)c(C)c34)CC2)ccc1Cl,i,?,11.2µM,i,i,?
CN(C)S(=O)(=O)c1cccc(NC(=O)CSc2ncnc3ccccc23)c1,i,?,i,65,i,i
CCCc1ccc(OCC(=O)N2CCN(C(=O)COc3ccc(CCC)cc3OC)CC2)c(OC)c1,nt,nt,i,nt,nt,i
CCN1C(=O)[C@@H]2[C@H](C1=O)[C@@H]1C(=O)Nc3ccccc3C(=O)N1[C@@H]2c1cccc(C)c1,i,i,i,45,i,i
Brc1ccc(C2Nc3cccc4cccc(c34)N2)cc1,-63.3,i,i[2.22 µM],i,i,i
COc1ccc(-n2ncc(C(C)NS(=O)(=O)c3cccs3)c2C)cc1 (stereo unspecified),-76,i,i,i,i,i
Cc1nc2ccc(S(=O)(=O)NC(C(=O)N3CCN(c4ccc(Cl)cc4)CC3)C(C)C)cc2s1 (stereo unspecified),nt,?,i,i,i,?
CCc1ccc2[nH]c(=O)c(C(c3nnnn3CC3CCCO3)N3CCCc4ccccc43)cc2c1 (stereo unspecified),i,i,i,38,i,?
C/C(=N\Nc1nncc2ccccc12)c1ccc(O)cc1,i,i,i,i,i,i
Cc1cc(=O)c(C(=O)O)cn1Nc1ccc(F)cc1,?,i,i,i,i,i
Oc1ccc(C[C@H]2CN([C@@H](Cc3cccc(O)c3)CN3CCC[C@@H]3CN3C(=S)NC[C@@H]3Cc3ccccc3)C(=S)N2CC2CCCCC2)cc1,?,5.01µM,15.8µM,i,i,12.6µM
CC1=C(C#N)C(c2ccccc2)C2=C(N1)c1ccccc1C2=O (stereo unspecified),i,i,i,i,i,i
CCCCC(CCCCl)C(=O)Nc1ccccc1 (stereo unspecified),i,i,i[11.3 µM],i,i,i
CC(C)c1nc2sc3c(=O)[nH]cnc3c2c2c1CCC2,i,i,i,52,i,i
CC(=O)Nc1ccc2cc3ccc(NC(C)=O)cc3nc2c1,i,i,i,i,12.6µM,nt
Cn1c(CNS(=O)(=O)c2ccc(F)cc2)n[nH]c1=S,i,i,i,i,i,i
NC(N)=N/N=C/c1ccc(OCc2ccccc2Cl)cc1,i,?,14µM,i,i,28µM
NC(N)=N/N=C/c1ccc(Cl)c(Cl)c1,i,?,?,i,13µM,i
Cc1ccc(-c2[nH]ncc2CNC(C)c2ccccc2)cc1 (stereo unspecified),nt,i,nt,nt,i,nt
CC(=O)Oc1ccc2cc(-c3nc4c(s3)CCc3ccccc3-4)c(=O)oc2c1,nt,i,nt,nt,i,nt
CC(C)C[C@@H](COCc1cccc(C(F)(F)F)c1)N1CCN(C(=O)c2ccc(C(F)(F)F)cc2)CCC1=O,i,nt,?,i,nt,28.2µM
CC1CCN(S(=O)(=O)c2ccc3c(c2)N(CC(=O)NCCc2ccc(Cl)cc2)C(=O)CO3)CC1,nt,13µM,?,i,i,28µM
CCCN1CCN(C(=O)c2cnn(-c3ncc4c(n3)-c3ccccc3CCC4)c2COC)CC1,nt,nt,nt,nt,nt,i
SMILES,D3 antag,TGFb inhibitor,ATXN2 expr inh,D3 ag,HepG2 viability,S2 tox
CCCSc1ccc(-c2nn(-c3ccccc3)cc2/C=C(/C#N)C(=O)NCCCOC)cc1,i,i,i,i,i,nt
O=C(CCn1cccn1)NCc1ccc(Cl)cc1,nt,i,i,i,i,i
O=C1C2=C(Nc3ccccc3SC2c2ccc(C(F)(F)F)cc2)c2ccccc21 (stereo unspecified),nt,11µM,?,i,i,nt
CCCOC(=O)c1c(NC(=O)/C=C/c2cnn(C)c2C)sc(C(=O)OC)c1C,-77,i,i,i,i,i
OCCC1CN(Cc2cc3c(cc2Cl)OCO3)CCN1C1CCCCC1 (stereo unspecified),i,i,i[11.3 µM],i,i,i
O=C(CCC1CCCC1)N1CCc2c([nH]c3ccccc23)C1c1ccc(Cl)cc1 (stereo unspecified),nt,i,nt,i,i,nt
CCN1CCCC1CNC(=O)c1cc2c(-c3ccc(Cl)cc3)nn(C)c2s1 (stereo unspecified),?,?,25µM,i,i,14µM
O=C(O)c1ccc(CNCc2cccc(Cl)c2)cc1,i,i,?,i,i,?
Cc1ccc(C(C[N+](=O)[O-])c2c(-c3ccccc3O)[nH][nH]c2=O)cc1 (stereo unspecified),i,?,i,i,7.9µM,?
NC(=O)[C@@H]1C[C@]2(NC(=O)NC2=O)c2cc(F)ccc2O1,nt,nt,nt,i,nt,nt
O=C(NNc1ccccc1[N+](=O)[O-])Nc1ccc(Cl)c(Cl)c1,i,?,i,i,i,i
O=C(Nc1ccc(OC(F)F)cc1)c1nc(S(=O)(=O)Cc2ccccc2F)ncc1Cl,nt,13µM,nt,nt,11µM,nt
O=C(NCC(c1ccc(F)cc1)N1CCOCC1)c1ccc(-c2ccccc2)cc1 (stereo unspecified),i,i,i,i,i,i
Cc1ccc(CNC(=O)Cn2c(SCC(=O)Nc3ccc(F)cc3)nc3ccccc32)cc1,nt,?,?,i,7.1µM,?
CC(C)n1nc(-c2cc3cc(O)ccc3[nH]2)c2c(N)ncnc21,nt,nt,5.01µM,i,nt,?
c1nc(NCCN2CCOCC2)c2sc3nc(N4CCOCC4)c4c(c3c2n1)CCC4,?,?,i,i,i,i
COc1ccc(/C=C/c2ccc3ccccc3n2)c(OC)c1,nt,i,nt,nt,i,nt
CCOC(=O)c1ccc(NC(=O)Nc2ccc3snnc3c2)cc1,nt,i,i,i,i,i
CCCCC[C@H](C)N1C[C@H](COCc2ccccc2)Oc2cc(N3CC[C@H](O)C3)ccc2S1(=O)=O,i,nt,i,i,nt,?
CCNC(=O)c1cc2c(-c3cc(OCCN4CCCC4)c(Cl)cc3Cl)nc(N)nc2s1,nt,nt,1.4µM,nt,nt,nt
COc1ccc(Cl)c(Cn2cnc3c(cnn3C(C)(C)C)c2=O)c1F,nt,i,nt,nt,i,nt
Cc1cc(C)c2c(=O)cc(C(=O)NCc3ccccc3)oc2c1,-53,i,i,i,i,i
CCN(c1ccccc1)S(=O)(=O)c1ccc(C(=O)Nc2nnc(COC)o2)cc1,i,?,?,i,i,i
COc1cccc(OC)c1-c1cc(CCCc2cc(-c3c(OC)cccc3OC)nc3ccccc23)c2ccccc2n1,nt,?,nt,nt,i,nt
CCc1ccccc1NC(=S)NC1CC2CCC(C1)N2Cc1ccco1 (stereo unspecified),-53,i,i,i,i,i
CN(C)c1ccc(-c2nc3ncc(Cl)c(N4CCN(CC(=O)Nc5nccs5)CC4)c3[nH]2)cc1,nt,nt,i,nt,nt,nt
CC(C)(C)c1ccc2c(c1)C(=O)c1ccccc1C2=O,i,?,i,i,i,i
COc1ccc(C(CNC(=O)Cc2ccccc2Cl)N2CCCCC2)cc1 (stereo unspecified),-86,i,i,i,i,i
Cc1ccc(/C(C#N)=C\c2ccc(N3CCOCC3)o2)cc1,-65,?,i,i,i,i

# Screening data (PubChem BioAssay)
